Data published in PubChem BioAssay (NCATS).
Where “and” joins values, the source holds several entries; their conditions need not be identical. Equal values may be shown once. Records with an inconclusive call do not appear. A structure can be active in one record and inactive in another. Calls of active or inactive are those of the source. Calls follow the shape of the dose curve; as a rule, active = well fitted curve in the direction sought with a large enough effect; inconclusive = small, poorly fitted or top-dose-only effect, or another doubt; inactive = no such curve, though single readings can be large; an effect the other way counts as inactive or inconclusive.

What was measured:
[1] = test system: TAB109; experiment: qHTS profiling for inhibitors of Plasmodium falciparum proliferation (AID 504749); also: nearly all actives have a fitted effect of over 60% in size; conditions: P. falciparum in erythrocytes, SYBR Green DNA, 72 h; series mostly up to 28.7 µM
Outline: (§1)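 Quantitative HTS: compounds pinned into medium, infected erythrocytes added (0.3% parasitemia, 2.5% hematocrit), 72 h culture at 37 C under 5% CO2. Saponin/Triton lysis with SYBR Green I, overnight RT, then fluorescence read.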

[2] = test system: TAB113; experiment: as above; conditions: P. falciparum in erythrocytes, SYBR Green DNA, 72 h; series mostly up to 28.7 µM
Outline: as §1

[3] = test system: TAB165; experiment: as above; conditions: P. falciparum in erythrocytes, SYBR Green DNA, 72 h; series mostly up to 28.7 µM
Outline: as §1

[4] = test system: HEK293; experiment: Cytotoxic Profiling of Annotated Libraries Using Quantitative High-Throughput Screening (AID 1296008); conditions: Five cell lines viability, CellTiter-Glo ATP luminescence, 48-72 h; max response: stronger effect = lower value; also: nearly all actives have a fitted effect of over 60% in size; as to max response: % is scaled to controls: 0 for no effect and ±100 for the full control effect
Outline: (§2)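 Compounds were pin-transferred onto cells and incubated 48 or 72 hr at 37 degree Celsius, 95% humidity. CellTiter-Glo was added, plates sat 10 min at room temperature, then ATP-coupled luminescence was imaged as the viability read-out.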

[5] = test system: HaCat; experiment: as above; conditions: Five cell lines viability, CellTiter-Glo ATP luminescence, 48-72 h; max response: stronger effect = lower value
Outline: as §2

[6] = test system: KB-3-1; experiment: as above; conditions: Five cell lines viability, CellTiter-Glo ATP luminescence, 48-72 h; max response: stronger effect = lower value
Outline: as §2

[7] = test system: MCC-13; experiment: qHTS assay to identify novel small-molecules to repurpose for Merkel cell carcinoma treatment (AID 1296009); conditions: MCC and control cell lines, CellTiter-Glo viability, 72 h; series mostly up to 46 µM; also: nearly all actives have a fitted effect of over 60% in size
Outline: (§3)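 Viability readout: ATP luminescence (CellTiter-Glo) after 72 hr drug exposure at 37 degree celsius. Dose-response format was 8 points for NPC and 11 points for MIPE; data normalized to in-plate controls.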

[8] = test system: MCC-26; experiment: as above; conditions: MCC and control cell lines, CellTiter-Glo viability, 72 h; series mostly up to 46 µM
Outline: as §3

[9] = test system: MKL-1; experiment: as above; conditions: MCC and control cell lines, CellTiter-Glo viability, 72 h; series mostly up to 46 µM
Outline: as §3

[10] = test system: MKL-2; experiment: as above; conditions: MCC and control cell lines, CellTiter-Glo viability, 72 h; series mostly up to 46 µM
Outline: as §3

[11] = test system: C33A; experiment: Primary qHTS to identify gynecologic anti-cancer compounds using libraries of approved drugs and bioactive compounds (AID 1345084); conditions: Gynecologic cancer cell panel viability, ATPlite luminescence, 48 h; series mostly up to 57.5 µM; also: nearly all actives have a fitted effect of over 55% in size
Outline: (§4)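 Luminescence from the ATPlite ATP-monitoring reagent indicates viable cell number; lower signal means cytotoxicity. Cells received compound 16 h after seeding and were exposed for 48 h across five concentrations.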

[12] = test system: W2; experiment: qHTS profiling for inhibitors of Plasmodium falciparum proliferation (AID 504749); also: nearly all actives have a fitted effect of over 60% in size; conditions: P. falciparum in erythrocytes, SYBR Green DNA, 72 h; series mostly up to 28.7 µM
Outline: as §1

[13] = test system: CRL-7250; experiment: Cytotoxic Profiling of Annotated Libraries Using Quantitative High-Throughput Screening (AID 1296008); conditions: Five cell lines viability, CellTiter-Glo ATP luminescence, 48-72 h; max response: stronger effect = lower value; also: nearly all actives have a fitted effect of over 60% in size; as to max response: % is scaled to controls: 0 for no effect and ±100 for the full control effect
Outline: as §2

[14] = test system: NIH3T3; experiment: as above; conditions: Five cell lines viability, CellTiter-Glo ATP luminescence, 48-72 h; max response: stronger effect = lower value
Outline: as §2

[15] = test system: HACAT; experiment: qHTS assay to identify novel small-molecules to repurpose for Merkel cell carcinoma treatment (AID 1296009); conditions: MCC and control cell lines, CellTiter-Glo viability, 72 h; at 44.8 µM (top of the series) unless noted; also: nearly all actives have a fitted effect of over 60% in size
Outline: as §3

[16] = test system: UISO; experiment: as above; conditions: MCC and control cell lines, CellTiter-Glo viability, 72 h; series mostly up to 46 µM
Outline: as §3

[17] = test system: WaGa; experiment: as above; conditions: MCC and control cell lines, CellTiter-Glo viability, 72 h; series mostly up to 46 µM
Outline: as §3

[18] = test system: CAOV3; experiment: Primary qHTS to identify gynecologic anti-cancer compounds using libraries of approved drugs and bioactive compounds (AID 1345084); conditions: Gynecologic cancer cell panel viability, ATPlite luminescence, 48 h; series mostly up to 57.5 µM; also: nearly all actives have a fitted effect of over 55% in size
Outline: as §4
Potency is read from the fitted curve at half-maximal effect.

CC(CN1c2ccccc2Sc2ccccc21)N(C)C (configuration not stated)
active: Potency [4] 11.9 µM
inactive: Potency [1] | Potency [2] | Potency [3] | max response [5] 3.18% | max response [6] 7.29% | Potency [7] | Potency [8] | Potency [9] | Potency [10] | Potency [11]

CN1CCN(C2Cc3ccccc3Sc3ccc(Cl)cc32)CC1 (configuration not stated)
active: Potency [3] 12.6 µM | Potency [12] 3.79 µM | Potency [9] 26.6 µM | Potency [10] 26.6 µM | Potency [16] 23.7 µM | Potency [17] 23.7 µM
inactive: max response [13] -15.1% | outcome [5] | max response [6] 6.06% | max response [14] -9.64% | outcome [15] | Potency [7] | Potency [8] | Potency [11]

COc1ccc2cc1Oc1ccc(cc1)C[C@H]1c3c(cc4c(c3Oc3cc5c(cc3OC)CCN(C)[C@@H]5C2)OCO4)CCN1C
inactive: outcome [5] | max response [6] 0.814% | outcome [15] | Potency [7] | Potency [8] | Potency [11]
active: Potency [4] 10.6 µM and 7.31 µM | Potency [9] 23.7 µM | Potency [10] 3.35 µM | Potency [17] 18.8 µM

CC(CN(C)C)CN1c2ccccc2CCc2ccccc21 (configuration not stated)
inactive: outcome [13] | max response [5] 2.23% | max response [6] 4.48% | max response [14] 4.54% | Potency [7] | Potency [8] | Potency [9] | Potency [16] | Potency [17] | Potency [11]

CCN(CC)CCCC(C)Nc1c2ccc(Cl)cc2nc2ccc(OC)cc12 (configuration not stated)
active: Potency [13] 16.8 µM | Potency [4] 7.5 µM and 3.17 µM | Potency [7] 23.7 µM | Potency [9] 15 µM | Potency [10] 3.35 µM | Potency [17] 26.6 µM | Potency [18] 3.98 µM
inactive: max response [6] -7.27%
12.6 µM (active) and inactive: Potency [11]

COCCOC(=O)C1=C(C)NC(C)=C(C(=O)OC/C=C/c2ccccc2)C1c1cccc([N+](=O)[O-])c1 (configuration not stated)
active: Potency [3] 12.6 µM | Potency [12] 9.53 µM | Potency [9] 21.1 µM
inactive: Potency [8]

C=Cc1c(C)c2cc3[nH]c(cc4nc(cc5nc(cc1[nH]2)C(C)=C5CCC(=O)O)C(CCC(=O)O)=C4C)c(C)c3C=C
inactive: Potency [1] | Potency [2] | Potency [3] | Potency [12] | max response [4] -10.7% | outcome [5] | max response [6] -3.43% | max response [14] -14.7% | outcome [15] | Potency [7] | Potency [8] | Potency [9] | Potency [10] | Potency [16] | Potency [17] | Potency [11]

CSc1ccc2c(c1)C(N1CCN(C)CC1)Cc1ccccc1S2 (configuration not stated)
inactive: outcome [5] | max response [6] 0.66% | outcome [15] | Potency [7] | Potency [8] | Potency [11]
active: Potency [3] 12.6 µM | Potency [12] 5.36 µM | Potency [4] 16.8 µM

CC(=O)OCC(=O)[C@@]1(O)CC[C@H]2[C@@H]3CCC4=CC(=O)CC[C@]4(C)[C@H]3C(=O)C[C@@]21C
inactive: Potency [11]

CN1CCCCC1CCN1c2ccccc2Sc2ccc(S(C)=O)cc21 (configuration not stated)
active: Potency [12] 1.9 µM
inactive: Potency [2] | outcome [13] | outcome [5] | max response [14] -18.7% | outcome [15] | Potency [7] | Potency [8] | Potency [9] | Potency [10] | Potency [16] | Potency [11] | Potency [18]

CNCCC(Oc1ccc(C(F)(F)F)cc1)c1ccccc1 (configuration not stated)
inactive: max response [6] 2.04%
active: Potency [3] 11.2 µM | Potency [12] 3.79 µM | Potency [9] 26.6 µM | Potency [17] 21.1 µM
